Experiment [1] addresses Estrogen receptor (Homo sapiens) (UniProt P03372). Nature of the experiment: qHTS assay to identify small molecule agonists of the estrogen receptor alpha (ER-alpha) signaling pathway in the presence of an antagonist (AID 1259383; calls by dose curve; note: top concentration of the series differs between compounds; nearly all actives have a fitted effect of over 15% in size). The essentials: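 Stably transfected VM7Luc4E2 reporter cells, kept 5 days in charcoal-stripped serum, received ICI-182,780 at 10.0nM final before compound addition. Following 22hr incubation at 37C and 5% CO2, luciferase signal was read by luminescence.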
In general terms: In qHTS, concentration-response curves come from the screen itself.

The nature of experiment [2]: qHTS assay to identify small molecule agonists or antagonists of the thyroid stimulating hormone receptor (TSHR) signaling pathway - wild type cell line counter screen (AID 1259384; calls by dose curve). The essentials: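 Counter screen in untransfected Hek293: compounds (15-point titration, triplicate) plus phosphodiesterase inhibitor Ro20-1724 added after 18 h plating; 30 min RT. Intracellular cAMP via competitive d2/cryptate immunoassay, 1 h incubation.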

Experiment [3] has as its target Thyrotropin receptor (Homo sapiens) (UniProt P16473). Nature of the experiment: qHTS assay to identify small molecule antagonists of the thyroid stimulating hormone receptor (TSHR) signaling pathway (AID 1259385; calls by dose curve; note: nearly all actives have a fitted effect of over 20% in size). The essentials: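 Antagonist mode: compound-treated TSHR-expressing HEK293 cells were stimulated with 1.5 ng/mL TSH (final) in presence of Ro20-1724 for 30 min at RT. HTRF cAMP detection after 1 h; each compound tested at 15 concentrations, triplicate.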

The nature of experiment [4]: qHTS assay to identify small molecule agonists of the estrogen receptor alpha (ER-alpha) signaling pathway in the presence of an antagonist - cell viability counter screen (AID 1259386).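 Note: series mostly up to about 92 µM; cells exposed to compounds for 22 h at 37 °C before the viability read; nearly all actives have a fitted effect of over 30% in size.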 The essentials: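 Viability counter screen using VM7Luc4E2 (full-length ER-alpha, four ERE-luciferase). The cells were treated with compounds alongside ICI-182,780 10.0nM for 22hr, and live-cell protease fluorescence was quantified with CellTiter-Fluor.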

Experiment [5] can be described thus: qHTS assay to identify small molecule antagonists of the TGF-beta/Smad signaling pathway - cell viability counter screen (AID 1346824). Note: nearly all actives have a fitted effect of over 50% in size. The essentials: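 Cytotoxicity counter-screen run in the same wells as the beta-lactamase Smad reporter read: CellTiter-Glo luminescence after 30 min at room temperature. HEK 293T SBE-bla cells had 5 hr compound exposure at 37 C with TGF-beta1 (0.25 ng/mL stock).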

Experiment [6] in a line: qHTS assay to identify small molecule agonists of the TGF-beta/Smad signaling pathway - cell viability counter screen (AID 1346829). Note: top concentration of the series differs between compounds; nearly all actives have a fitted effect of over 45% in size. The essentials: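 Compound-treated SBE-bla HEK 293T cells (5 hr, 37 C) were assessed for viability with CellTiter-Glo in parallel with the reporter read.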
Experiment [7] can be described thus: qHTS assay to identify small molecule agonists of the TGF-beta/Smad signaling pathway (AID 1346859; active = well fitted activation curve with a large enough effect in the signal ratio in the repeat runs, not every such curve was filed as active; the % refers to the signal ratio; note: series mostly up to about 77 µM). The essentials: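 Stable Smad binding element-beta-lactamase HEK 293T cells; 5 hr compound exposure at 37 C under 5% CO2; 2 hr room-temperature substrate step; fluorescence excited at 405 nm, collected at 460 nm and 530 nm.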
Experiment [8] concerns the target Thyrotropin-releasing hormone receptor (Homo sapiens) (UniProt P34981). Nature of the experiment: qHTS assay to identify small molecule antagonists of the thyrotropin-releasing hormone receptor (TRHR) signaling pathway (AID 1346877; active = well fitted inhibition curve with a large enough effect in the repeat runs, not every such curve was filed as active; note: series mostly up to about 51 µM). The essentials:
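Following an 18 h incubation at 37 °C and a 2 h calcium dye load, TRHR-HEK293 cells were exposed to compound (5 min, room temperature) and challenged with TRH, 1 nM final.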

Experiment [9] has the same target. Nature of the experiment: qHTS assay to identify small molecule agonists of the thyrotropin-releasing hormone receptor (TRHR) signaling pathway (AID 1346891; calls by dose curve;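 note: HEK293 cells expressing TRHR with calcium dye readout; series mostly up to about 58 µM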). The essentials: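 In 1536-format, 1500 TRHR-Hek293 cells per well grew 18 h, took up calcium dye for 2 h at 37 °C, received compound, and were read kinetically; 15-point titrations, triplicates.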
The nature of experiment [10]: Human pregnane X receptor (PXR) small molecule agonists, qHTS cell viability counter screen (AID 1346977). Note: nearly all actives have a fitted effect of over 50% in size. The essentials: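 Readout is CellTiter-Fluor fluorescence from PXR-Luc HepG2 cells. Plated cells rested 5hr, then were treated with compounds for 24hr at 37C and 5% CO2, with reagent present during the last hour.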
Experiment [11] is described as follows: Caspase-3/7 induction in HepG2 cells by small molecules, qHTS assay (AID 1346978). Note: nearly all actives have a fitted effect of over 15% in size. The essentials:
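Caspase-3/7 induction was measured by Caspase-Glo 3/7 luminescence (30 min, room temperature) after a 17 hr compound exposure of wild-type HepG2 cells seeded at 2,000 per well and pre-incubated 5 hr.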

A short description of experiment [12]: Caspase-3/7 induction in CHO-K1 cells by small molecules, qHTS cell viability counter screen (AID 1346979). Note: nearly all actives have a fitted effect of over 35% in size. The essentials:
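To flag cytotoxic compounds, treated CHO-K1 wild-type cells were given CellTiter-Fluor at 16hr and read fluorescently after 1hr at 37C; the caspase-3/7 luminescence was measured in these same wells.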

A short description of experiment [13]: Caspase-3/7 induction in CHO-K1 cells by small molecules, qHTS assay (AID 1346980). Note: nearly all actives have a fitted effect of over 15% in size. The essentials: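 Luminescent Caspase-Glo 3/7 read (30min, room temperature) quantified apoptosis induction. Cells were wild-type CHO-K1, treated with compound for 17hr at 37 C and 5% CO2.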
A short description of experiment [14]: Caspase-3/7 induction in HepG2 cells by small molecules, qHTS cell viability counter screen (AID 1346981). Note: series mostly up to about 92 µM; nearly all actives have a fitted effect of over 30% in size. The essentials: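 Viability determined by CellTiter-Fluor fluorescence in HepG2 wells also used for the luminescent Caspase-Glo 3/7 read. Compounds were present for 16 hr at 37 C, 5% CO2 before reagent addition.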
Experiment [15] addresses Nuclear receptor subfamily 1 group I member 2 (Homo sapiens) (UniProt O75469). Nature of the experiment: Human pregnane X receptor (PXR) small molecule agonists, qHTS assay (AID 1346982). Note: nearly all actives have a fitted effect of over 35% in size. Note: potency is the fitted concentration of half-maximal effect. The essentials:
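Compound-induced hPXR transactivation of a CYP3A4 luciferase reporter was scored in HepG2 PXR-Luc cells over 24 hr at 37 C, 5% CO2, by luminescence.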

Experiment [16] in a line: qHTS assay to identify small molecule antagonists of the progesterone receptor (PR) signaling pathway - cell viability counter screen (AID 1346798). Note: nearly all actives have a fitted effect of over 50% in size. Note: potency is the fitted concentration of half-maximal effect. The essentials: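 ATP content as viability readout: CellTiter-Glo luminescence, 30 min room temperature, in PR-UAS-bla HEK293T cells after 16 hr compound/R5020 treatment at 37C and 5% CO2.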
Experiment [17] in a line: qHTS assay to identify small molecule agonists of the progesterone receptor (PR) signaling pathway - cell viability counter screen (AID 1346799; calls by dose curve; note: nearly all actives have a fitted effect of over 45% in size). The essentials: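 Cytotoxicity in PR-bla HEK293T cells: 16 h compound, 37C; CellTiter-Glo added post-FRET read; luminescence after 30 min RT.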
The nature of experiment [18]: qHTS assay to identify small molecule antagonists of the estrogen receptor beta (ER-beta) signaling pathway - cell viability counter screen (AID 1259382).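 Note: HEK293T cells carrying ER-beta-UAS-bla reporter stimulated with estradiol; series mostly up to about 92 µM; nearly all actives have a fitted effect of over 55% in size.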 The essentials:
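In this multiplexed counter screen, cells were seeded at 2,000 per well in medium with 2% charcoal-stripped FBS and incubated 6 hr before compound and 1nM final E2 were added. Sixteen hours later, ATP-based luminescence reported viability.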

In experiment [19] the target is Progesterone receptor (Homo sapiens) (UniProt P06401). Nature of the experiment: qHTS assay to identify small molecule agonists of the progesterone receptor (PR) signaling pathway (AID 1346784; calls by dose curve; note: nearly all actives have a fitted effect of over 30% in size). The essentials:
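Using charcoal-stripped serum (2%) to limit endogenous steroids, PR-UAS-bla HEK 293T cells received compounds for 16 hr at 37C after 6 hr plating; beta-lactamase FRET fluorescence was recorded following 2 hr substrate loading at room temperature.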

For experiment [20] the target is unchanged. Nature of the experiment: qHTS assay to identify small molecule antagonists of the progesterone receptor (PR) signaling pathway (AID 1346795; active = well fitted inhibition curve with a large enough effect in the signal ratio in the repeat runs, not every such curve was filed as active; the % refers to the signal ratio). The essentials:
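Inhibition of R5020-induced (1 nM final) beta-lactamase reporter signal in PR-UAS-bla HEK293T cells was scored by FRET fluorescence after overnight (16 hr) compound treatment.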

Experimental findings from PubChem BioAssay (Tox21) are described below.

A number with no mark means an inactive call. Records with an inconclusive call do not appear. Activity calls are given as the source filed them. Unless noted, calls come from the whole dose curve; as a rule, active = well fitted curve in the direction sought with a large enough effect in the repeat runs; inconclusive = weak or mixed curves; inactive = no such curve, though single readings can be large; an effect the other way counts as inactive or inconclusive.

Chain of Nuclear receptor subfamily 1 group I member 2 (Homo sapiens) (O75469 whole entry, looked up): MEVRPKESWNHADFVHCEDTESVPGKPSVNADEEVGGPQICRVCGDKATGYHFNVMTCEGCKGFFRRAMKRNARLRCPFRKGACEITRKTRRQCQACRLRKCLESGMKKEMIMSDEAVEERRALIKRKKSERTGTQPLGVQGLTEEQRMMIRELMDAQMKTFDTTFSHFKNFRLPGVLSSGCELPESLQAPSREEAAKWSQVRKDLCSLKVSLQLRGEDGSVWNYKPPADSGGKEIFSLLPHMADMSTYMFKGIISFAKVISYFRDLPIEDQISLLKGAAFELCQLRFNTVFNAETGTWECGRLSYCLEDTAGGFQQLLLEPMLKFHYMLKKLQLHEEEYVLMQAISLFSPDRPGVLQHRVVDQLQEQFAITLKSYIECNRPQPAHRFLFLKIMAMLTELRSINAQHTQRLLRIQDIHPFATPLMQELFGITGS
Chain of Thyrotropin-releasing hormone receptor (Homo sapiens) (P34981 whole entry, looked up): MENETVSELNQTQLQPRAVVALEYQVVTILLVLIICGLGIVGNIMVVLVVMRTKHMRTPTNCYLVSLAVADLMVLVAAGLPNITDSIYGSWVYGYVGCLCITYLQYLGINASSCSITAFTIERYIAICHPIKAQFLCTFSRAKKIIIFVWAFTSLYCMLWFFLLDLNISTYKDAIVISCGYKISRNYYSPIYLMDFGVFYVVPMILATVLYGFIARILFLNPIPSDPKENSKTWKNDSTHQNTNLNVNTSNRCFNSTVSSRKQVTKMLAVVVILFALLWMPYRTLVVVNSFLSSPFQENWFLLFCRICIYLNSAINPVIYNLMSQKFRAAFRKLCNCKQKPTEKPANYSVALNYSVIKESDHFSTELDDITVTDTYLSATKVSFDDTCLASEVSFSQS
Chain of Progesterone receptor (Homo sapiens) (P06401 whole entry, looked up): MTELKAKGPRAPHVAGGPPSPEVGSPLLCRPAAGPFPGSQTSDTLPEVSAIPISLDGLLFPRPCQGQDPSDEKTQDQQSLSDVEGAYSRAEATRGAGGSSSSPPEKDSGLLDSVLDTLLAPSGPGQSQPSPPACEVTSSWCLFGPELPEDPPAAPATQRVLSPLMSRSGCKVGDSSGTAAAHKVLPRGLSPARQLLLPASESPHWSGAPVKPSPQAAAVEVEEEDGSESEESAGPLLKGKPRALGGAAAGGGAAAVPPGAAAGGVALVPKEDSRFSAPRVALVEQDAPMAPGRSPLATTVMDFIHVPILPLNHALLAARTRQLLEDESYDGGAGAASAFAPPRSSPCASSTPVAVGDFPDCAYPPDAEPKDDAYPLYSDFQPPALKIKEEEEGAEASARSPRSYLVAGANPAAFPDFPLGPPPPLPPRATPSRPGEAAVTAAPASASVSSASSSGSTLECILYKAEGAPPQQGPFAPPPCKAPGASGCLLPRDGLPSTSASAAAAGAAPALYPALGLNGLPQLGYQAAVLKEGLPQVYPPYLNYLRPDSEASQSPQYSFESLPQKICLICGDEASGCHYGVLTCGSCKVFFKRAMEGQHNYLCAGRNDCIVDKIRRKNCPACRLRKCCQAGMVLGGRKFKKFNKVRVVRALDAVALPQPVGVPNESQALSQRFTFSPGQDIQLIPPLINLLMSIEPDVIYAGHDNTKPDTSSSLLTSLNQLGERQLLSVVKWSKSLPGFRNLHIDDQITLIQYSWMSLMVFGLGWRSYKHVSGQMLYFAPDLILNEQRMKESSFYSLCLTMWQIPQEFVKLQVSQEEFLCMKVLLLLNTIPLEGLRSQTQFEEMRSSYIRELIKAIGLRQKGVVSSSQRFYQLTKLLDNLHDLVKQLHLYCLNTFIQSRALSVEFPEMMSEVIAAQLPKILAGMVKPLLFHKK
Chain of Thyrotropin receptor (Homo sapiens) (P16473 whole entry, looked up): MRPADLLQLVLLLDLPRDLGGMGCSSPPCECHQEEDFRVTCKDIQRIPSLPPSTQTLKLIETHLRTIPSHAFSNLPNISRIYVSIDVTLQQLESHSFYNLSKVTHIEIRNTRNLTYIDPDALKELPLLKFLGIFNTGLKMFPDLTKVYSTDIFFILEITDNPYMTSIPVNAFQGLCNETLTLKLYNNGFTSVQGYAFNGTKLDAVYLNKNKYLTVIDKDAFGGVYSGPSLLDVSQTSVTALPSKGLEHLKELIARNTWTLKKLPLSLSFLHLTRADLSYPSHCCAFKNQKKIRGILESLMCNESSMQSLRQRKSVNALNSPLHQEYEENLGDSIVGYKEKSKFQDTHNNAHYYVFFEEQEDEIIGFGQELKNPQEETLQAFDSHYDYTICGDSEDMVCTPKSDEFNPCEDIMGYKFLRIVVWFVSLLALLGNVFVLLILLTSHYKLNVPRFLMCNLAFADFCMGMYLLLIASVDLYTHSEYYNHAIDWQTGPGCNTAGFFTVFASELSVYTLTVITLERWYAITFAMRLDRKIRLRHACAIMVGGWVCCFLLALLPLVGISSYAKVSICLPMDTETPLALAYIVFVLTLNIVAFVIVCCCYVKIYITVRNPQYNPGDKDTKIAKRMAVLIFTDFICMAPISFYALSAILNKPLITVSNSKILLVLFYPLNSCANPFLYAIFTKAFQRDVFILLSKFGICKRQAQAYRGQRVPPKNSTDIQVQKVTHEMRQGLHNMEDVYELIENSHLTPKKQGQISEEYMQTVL
Chain of Estrogen receptor (Homo sapiens) (P03372 whole entry, looked up): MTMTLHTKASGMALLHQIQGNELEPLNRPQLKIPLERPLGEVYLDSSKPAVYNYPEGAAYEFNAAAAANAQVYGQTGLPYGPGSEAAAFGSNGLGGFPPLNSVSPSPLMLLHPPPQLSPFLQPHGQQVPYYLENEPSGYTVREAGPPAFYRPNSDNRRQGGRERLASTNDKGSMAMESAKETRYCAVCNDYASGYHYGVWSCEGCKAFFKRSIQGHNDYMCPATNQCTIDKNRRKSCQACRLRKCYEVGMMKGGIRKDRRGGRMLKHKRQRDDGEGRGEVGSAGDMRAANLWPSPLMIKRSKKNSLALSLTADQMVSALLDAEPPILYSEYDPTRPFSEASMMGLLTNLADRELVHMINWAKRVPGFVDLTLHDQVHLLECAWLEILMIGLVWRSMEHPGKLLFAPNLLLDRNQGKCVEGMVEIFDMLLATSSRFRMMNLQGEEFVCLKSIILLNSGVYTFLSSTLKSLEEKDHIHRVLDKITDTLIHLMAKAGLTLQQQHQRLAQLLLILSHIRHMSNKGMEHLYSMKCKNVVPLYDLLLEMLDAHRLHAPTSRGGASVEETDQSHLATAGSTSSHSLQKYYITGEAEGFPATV

Turning to `Oc1ccccc1Cc1ccccc1O`, the result in experiment [1], in [2], in experiment [3], in [5], in experiment [6] and in [7] was inactive. Also, the compound was called inactive in [8], in experiment [9], in experiment [11] and in [13]. Besides, the Potency result in experiment [4], in [10], in experiment [12] and in experiment [14] was “inactive” throughout. Besides, the Potency in experiment [15] is 61.1 µM (active).
For the compound `Cc1cccc(NC(=S)N(C)C)c1`, the compound was called inactive in [2], in experiment [3], in experiment [5], in experiment [6], in [7] and in [8]. Moreover, the result in experiment [9] and in experiment [13] was inactive. The Potency entry in [4], in [17], in [12] and in [14] was “inactive” throughout. The Potency in experiment [16] was 30.6 µM (active).
For `CNCc1ccccc1`, the outcome in experiment [18], in [5], in experiment [7], in [8], in [9] and in experiment [13] was inactive. In addition, the Potency entry in [4], in experiment [19], in [20], in experiment [17], in experiment [12] and in experiment [14] was “inactive” throughout. Moreover, the Potency entry in [15] was “inactive”.
With `O=c1[nH]c(=O)c2ccccc2o1`, the result in experiment [18], in [2], in experiment [5], in experiment [6], in experiment [7] and in [11] was inactive. For the same compound, in experiment [13], the compound was classed as inactive. Besides, the Potency entry in [19], in experiment [20], in [16], in [17], in [12] and in experiment [14] was “inactive” throughout. For the same compound, the Potency result in experiment [15] was “inactive”.
For the compound `CCCCC(CC)C(=O)OC(C)C` (centres undefined), the outcome in experiment [18], in experiment [6], in [7], in experiment [8], in experiment [9] and in experiment [13] was inactive. In addition, the Potency result in experiment [4], in experiment [19], in [20], in experiment [17], in [10] and in [12] was “inactive” in each case. Also, the Potency result in experiment [14] and in [15] was “inactive” each time.
Regarding `C=CCOc1c(Br)cc(Br)cc1Br`, the compound was called inactive in experiment [18], in [2], in [5], in experiment [6], in experiment [7] and in experiment [8]. Also, the call in [9] and in experiment [13] was inactive. Besides, the Potency entry in experiment [4], in experiment [19], in experiment [16], in [17], in experiment [10] and in experiment [12] was “inactive” throughout. For the same compound, the Potency result in [14] was “inactive”.
Consider `CC(=O)OCC(=O)[C@@]1(O)[C@H](OC(C)=O)C[C@H]2[C@@H]3CCC4=CC(=O)C=C[C@]4(C)[C@@]3(F)[C@@H](O)C[C@@]21C`, for which the outcome in experiment [18], in experiment [5], in experiment [7], in experiment [8], in [9] and in [11] was inactive. For the same compound, the call in [13] was inactive. In addition, the Potency result in experiment [4], in experiment [19], in experiment [16], in experiment [17], in experiment [10] and in [12] was “inactive” throughout. Besides, the Potency entry in [14] and in experiment [15] was “inactive” throughout.
On to `C=COCCOCCOC=C`, for which the result in experiment [18], in [5], in experiment [6], in experiment [7], in [8] and in [9] was inactive. In experiment [11], the outcome was inactive. In addition, the Potency result in experiment [4], in [19], in experiment [20], in experiment [16], in experiment [17] and in [10] was “inactive” in each case. The Potency result in experiment [12], in experiment [14] and in [15] was “inactive” throughout.
In the case of `CCC(C)N` (centres undefined), the call in [18], in experiment [5], in experiment [6], in experiment [7], in experiment [8] and in experiment [9] was inactive. Further, in experiment [13], the compound was called inactive. Besides, the Potency entry in experiment [4], in experiment [19], in experiment [20], in experiment [16], in [12] and in experiment [14] was “inactive” in each case. Further, in [15], the Potency result was “inactive”.
